Results reported in the supplement of paper PMC7366291.
Where a name gives a salt, the structure may show the parent alone. ± gives the standard deviation or the standard deviation of the averaged measurements.

How the values were obtained:
Conditions in all cases: 25 µM; exposure: 24-48 hpf
[1] = test system: Danio rerio Tg(wt1b:EGFP) embryo, pronephros; experiment: glomerular separation, fold change vs DMSO control; higher = glomeruli further apart (abnormal)
Method in brief: (§1)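 Distances and angles describing the pronephros were computed by a Fiji macro from 16 reference points set manually on maximum projections of dorsal images. These images came from dechorionated Tg(wt1b:EGFP) zebrafish embryos held in agarose-filled 96-well plates after exposure to 25 μM compound in 0.5% DMSO, in HEPES-buffered E3 with 0.003% PTU, from 24 to 48 hpf at 28.5°C. Any value more than 2 SD from the feature mean was excluded. Features are stated as fold change relative to the mean of same-day DMSO-treated embryos.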

[2] = test system: Danio rerio Tg(wt1b:EGFP) embryo, pronephros; experiment: glomerular width (mean of left and right), fold change vs DMSO control; higher = wider glomerulus
Method in brief: as §1

[3] = test system: Danio rerio Tg(wt1b:EGFP) embryo, pronephros; experiment: fraction of imaged embryos annotated as normal kidney; higher = less nephrotoxic; extreme values may be limits of the assay
Method in brief: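 Embryos of the Tg(wt1b:EGFP) zebrafish line were dechorionated and held in 12-well plates with 25 μM compound in 0.5% DMSO and 5 mM HEPES-buffered E3 containing 0.003% PTU, from 24 to 48 hpf at 28.5°C. Larvae were then anaesthetised with tricaine, set dorsal side up in agarose-filled 96-well plates, and their pronephroi imaged by widefield fluorescence at 470 nm over 10 z-slices. Each value is the fraction of embryos per treatment placed in the normal-kidney category after manual annotation of maximum projections.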

[4] = test system: Danio rerio Tg(wt1b:EGFP) embryo, pronephros; experiment: pronephric angle neck segment to proximal convoluted tubule (mean of left and right), fold change vs DMSO control; higher = larger pronephric angle
Method in brief: as §1

Row | SMILES | glomerular separation [1] | glomerular width [2] | fraction of imaged embryos annotated as normal kidney [3] | pronephric angle neck segment [4]
1 | COc1ccc2cc([C@H](C)C(=O)O)ccc2c1 [Naproxen] | 2.89 ± 1.8 | 0.9508 ± 0.0065 | 0.167 | 1.52 ± 0.036
2 | COc1ccccc1OCC(O)CN1CCN(CC(=O)Nc2c(C)cccc2C)CC1 (stereo not drawn) [Ranolazine] | 0.739 ± 0.33 | 1.021 ± 0.0091 | 0.833 | 1.01 ± 0.029
3 | COc1cc(NC(C)CCCN)c2ncccc2c1 (stereo not drawn) [Primaquine diphosphate] | 1.04 ± 0.21 | 1.04 ± 0.079 | 1 | 1.01 ± 0.074
4 | CC[C@H]1OC(=O)[C@H](C)[C@@H](O[C@H]2C[C@@](C)(OC)[C@@H](O)[C@H](C)O2)[C@H](C)[C@@H](O[C@@H]2O[C@H](C)C[C@H](N(C)C)[C@H]2O)[C@](C)(O)C[C@@H](C)[C@@H]2N[C@@H](COCCOC)O[C@H]([C@H]2C)[C@]1(C)O [Dirithromycin] | 1 ± 0.51 | 0.964 ± 0.041 | 1 | 0.981 ± 0.065
5 | CN(CCOc1ccc(NS(C)(=O)=O)cc1)CCc1ccc(NS(C)(=O)=O)cc1 [Dofetilide] | 1.35 ± 0.35 | 0.982 ± 0.025 | 0.583 | 1.01 ± 0.07
6 | Cc1c(NC(C)C)c(=O)n(-c2ccccc2)n1C [Isopyrin hydrochloride] | 1.1 ± 0.6 | 1.04 ± 0.016 | 0.917 | 0.974 ± 0.022
7 | O=C(NCCNCC(O)COc1ccc(O)cc1)N1CCOCC1 (stereo not drawn) [Xamoterol hemifumarate] | 1.01 ± 0.28 | 0.983 ± 0.011 | 1 | 0.98 ± 0.045
8 | Nc1ncn(C2OC(CO)C(O)C2O)c(=O)n1 (stereo not drawn) [Azacytidine-5] | 0.981 ± 0.4 | 0.979 ± 0.017 | 1 | 1.02 ± 0.031
9 | CC(=O)Nc1ccc(CC(=O)O)cc1 [Actarit] | 1.05 ± 0.28 | 1.116 ± 0.0018 | 0.667 | 0.998 ± 0.049
10 | Clc1ccc(C(Cn2ccnc2)OCc2csc3c(Cl)cccc23)c(Cl)c1 (stereo not drawn) [Sertaconazole nitrate] | 3.82 ± 1.8 | 0.727 ± 0.039 | 0 | 1.56 ± 0.052
11 | CN(C)CCCN1c2ccccc2Sc2ccc(Cl)cc21 [Chlorpromazine hydrochloride] | 0.83 ± 0.37 | 1.01 ± 0.1 | 0.833 | 0.974 ± 0.024
12 | CN(C)CCCN1c2ccccc2Sc2ccccc21 [Promazine hydrochloride] | 1.25 ± 0.35 | 1.044 ± 0.0041 | 0.75 | 0.962 ± 0.047
13 | COc1cc(C(=O)NS(=O)(=O)c2ccccc2C)ccc1Cc1cn(C)c2ccc(NC(=O)OC3CCCC3)cc12 [Zafirlukast] | 0.957 ± 0.46 | 0.9694 ± 0.0078 | 1 | 1.09 ± 0.065
14 | N=C(N)NC(=O)c1nc(Cl)c(N)nc1N [Amiloride hydrochloride dihydrate] | 0.835 ± 0.27 | 0.978 ± 0.074 | 0.583 | 0.985 ± 0.023
15 | Cc1cc(O)c(C(=O)N[C@@H](C(=O)N[C@@H]2C(=O)N3C(C(=O)O)=C(CSc4nnnn4C)CS[C@H]23)c2ccc(O)cc2)cn1 [Cefpiramide] | 1.22 ± 0.39 | 0.985 ± 0.089 | 0.833 | 0.9442 ± 0.0043
16 | CN(C)CCN(Cc1cccs1)c1ccccn1 [Methapyrilene hydrochloride] | 0.984 ± 0.37 | 0.99 ± 0.077 | 0.917 | 0.9838 ± 0.0071
17 | Cc1cn([C@H]2C[C@H](N=[N+]=[N-])[C@@H](CO)O2)c(=O)[nH]c1=O [Zidovudine, AZT] | 1 ± 0.41 | 1.06 ± 0.08 | 1 | 0.991 ± 0.018
18 | C[C@]12C[C@H](O)[C@H]3[C@@H](CCC4=CC(=O)CC[C@@]43C)[C@@H]1CC[C@@H]2C(=O)CO [Corticosterone] | 1.36 ± 0.4 | 1.13 ± 0.026 | 0.417 | 1.01 ± 0.019
19 | Clc1ccc2nsnc2c1NC1=NCCN1 [Tizanidine hydrochloride] | 1.02 ± 0.43 | 1.01 ± 0.016 | 0.833 | 0.984 ± 0.036
20 | Nc1ccc(S(=O)(=O)Nc2ccnn2-c2ccccc2)cc1 [Sulfaphenazole] | 1.06 ± 0.3 | 1.022 ± 0.0084 | 0.917 | 1.02 ± 0.024
21 | Cc1cc(=O)n(-c2ccccc2)n1C [Antipyrine] | 1 ± 0.28 | 0.98 ± 0.024 | 0.667 | 1 ± 0.043
22 | COc1cc([S+](C)[O-])ccc1-c1nc2cccnc2[nH]1 (stereo not drawn) [Sulmazole] | 0.979 ± 0.27 | 1.05 ± 0.015 | 0.833 | 0.9818 ± 0.0097
23 | NC(=O)c1ccc[n+]([C@@H]2O[C@H](COP(=O)([O-])OP(=O)(O)OC[C@H]3O[C@@H](n4cnc5c(N)ncnc54)[C@H](O)[C@@H]3O)[C@@H](O)[C@H]2O)c1 [Nadide] | 0.955 ± 0.26 | 1.0386 ± 0.00057 | 0.75 | 0.9494 ± 0.0036
24 | Nc1ccn([C@H]2CC[C@@H](CO)O2)c(=O)n1 [Zalcitabine] | 1.08 ± 0.56 | 0.966 ± 0.061 | 0.917 | 0.996 ± 0.015
25 | CN1CCCN=C1/C=C/c1cccs1 [Pyrantel tartrate] | 0.9 ± 0.18 | 0.937 ± 0.024 | 0.917 | 1.074 ± 0.0072
26 | Cc1c(O)c(=O)n(-c2ccccc2)n1C [Antipyrine, 4-hydroxy] | 1.2 ± 0.38 | 0.951 ± 0.064 | 0.583 | 1.03 ± 0.028
27 | CN1C(C(=O)Nc2ccccn2)=C(O)c2ccccc2S1(=O)=O [Piroxicam] | 6.43 ± 2.4 | 0.525 ± 0.012 | 0 | 1.78 ± 0.095
